High-throughput results deposited in PubChem by Broad Institute.
The list is not random: actives were taken first. Their share in the collection is about 3.8%.
Wnt bcat act: Wnt/beta-catenin pathway activators, primary screen, cell-based, plate reader, single point | Wnt/beta-catenin reporter cell assay, activator | activation, % at 9.35 µM | 300,000 compounds, 1.2% hits | AID 743398, 2014; in the data active = activation above about 30%, passing the limit was not always enough; inconclusive = no clear call, values can overlap the other calls;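 note: 0% = neutral control wells and 100% = positive control wells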
HSF1 inh: HSF1 inhibitors in luciferase reporter cells, primary screen, cell-based, NIH3T3, luminescence; NIH3T3-HGL HSE-luciferase, MG132-induced, luminescence 8 h; stronger effect = lower value; activity change, negative = inhibition, % at 7.5 µM (by protocol); 300,000 compounds, 0.77% hits; AID 2098, 2009;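 active = more than half of replicate wells show activity change below -50%, luminescence cut by over half; inconclusive = some wells, but at most half, below -50%; inactive = no replicate well below -50%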;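 note: luciferase reports HSF-1 transcriptional activity via heat shock element; 0% = median of DMSO wells and -100% = zero luminescence signal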
esBAF inh: Bmi1 luciferase reporter increase in mESCs, primary screen, esBAF inhibitor project, mouse ES cells, Bmi1 luciferase knock-in, single point; 24 h; 100% = twice the neutral-well signal; reporter increase, % at 12.5 µM; 350,000 compounds, 2% hits; AID 602393, 2012; in the data active = activation above about 40%; inconclusive = no clear call, values can overlap the other calls;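 note: 0% = median of the plate's neutral control wells and 100% = double that signal; a rise in the Bmi1 reporter signal indicates esBAF inhibition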
MITF act: activators of MITF-driven TRPM1 promoter reporter, primary screen, cell-based, SK-MEL-5, luciferase, single point | AID 588334, 2011 | activation, % at 12.5 µM | SK-MEL-5 TRPM1-promoter luciferase, 24 h; % of positive control, neutral wells = 0 | 300,000 compounds, 0.75% hits;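 active = mean activation of at least 80% with every replicate also reaching 80%; inconclusive = mean reaches 80% but some replicate falls short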;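 note: 0% = neutral control wells and 100% = parthenolide positive control wells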
HSF-1 act: HSF-1 activators, primary screen, NIH3T3-HGL cells, MG132 stress, luminescence, single point; NIH3T3-HGL HSF-1 luciferase reporter, 8 h; 100% = twice DMSO control signal; activation, % at 9 µM; 300,000 compounds, 1.7% hits;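 active = mean replicate activation of at least 50% with a set share of replicates each reaching 50%; inconclusive = only one of those two conditions met; inactive = mean below 50% and too few replicates reaching it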;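 note: 0% = median of the neutral control wells and 100% = twice that signal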
* = called active by the depositor.

Screening CSCCC(NS(=O)(=O)c1cccs1)C(=O)NCc1ccc(C)cc1 (configuration not stated) returned Wnt bcat act -1, HSF1 inh -7, esBAF inh -4, MITF act -14 and HSF-1 act -17.
Screening C[C@@H]1CCCCO[C@H](CN(C)C(=O)c2ccccc2)[C@H](C)CN([C@@H](C)CO)C(=O)c2cc(NC(=O)Nc3ccc(F)cc3)ccc2O1 returned esBAF inh -2.
`COc1ccc(NC(=O)N(C)C[C@@H]2OCCCC[C@@H](C)Oc3ccc(NS(=O)(=O)c4c(C)noc4C)cc3C(=O)N([C@@H](C)CO)C[C@H]2C)cc1` gave esBAF inh 3.
`COc1ccc(Br)cc1CNC(=O)CCN1C(=O)COc2ccccc21` gave Wnt bcat act -1, HSF1 inh -67*, esBAF inh -5, MITF act -5 and HSF-1 act -74.
Screening CO[C@H]1CN(C)C(=O)c2ccc(NC(=O)NC(C)C)cc2OC[C@H](C)N(Cc2ccc(-c3ccccn3)cc2)C[C@H]1C returned esBAF inh 3.
For COc1ccc(NC(=O)c2cc3ccccc3o2)cn1 the results were Wnt bcat act 43*, HSF1 inh 5, esBAF inh 68*, MITF act 104* and HSF-1 act -9.
c1ccc2c3n(nc2c1)CCCO3 was read as Wnt bcat act 5, esBAF inh -1 and MITF act -7.
For Clc1ccc(N=c2ssnc2Cl)nc1 the results were Wnt bcat act 6, HSF1 inh 139, MITF act -18 and HSF-1 act 130*.
O=C(CC(=O)c1ccncc1)c1ccccc1 was read as Wnt bcat act 16 and MITF act 12.
CC(C)NC(=O)N[C@H]1CC[C@@H](CCNS(=O)(=O)c2ccc(Cl)cc2)O[C@@H]1CO was read as esBAF inh 1.
Screening CCOC(=O)c1c(SCC(=O)Nc2nccs2)nc(C)c(C)c1C returned Wnt bcat act 14, HSF1 inh -7, esBAF inh 50*, MITF act 52 and HSF-1 act 16.
`O=C(C[C@@H]1C=C[C@@H](NC(=O)Nc2ccc(F)cc2)[C@@H](CO)O1)NCc1cccc(F)c1` gave esBAF inh 0.
Screening O=C(NCC[C@@H]1CC[C@H](NC(=O)c2cnccn2)[C@@H](CO)O1)Nc1ccc(F)cc1 returned esBAF inh -4.
For COc1ccc2nc(NC(=O)c3cc(C)oc3C)sc2c1 the results were HSF1 inh 27, esBAF inh 32, MITF act 96* and HSF-1 act 43.
Screening O=C(NCc1cccs1)Nc1ccc2c(c1)OCO2 returned HSF1 inh 20, esBAF inh 63* and HSF-1 act 9.
Screening Oc1cc(-c2ccccc2)c2ccccc2c1 returned Wnt bcat act -1, HSF1 inh 117, MITF act -8 and HSF-1 act 157*.
Screening O=C(OC1CCOC1=O)c1cc(Cl)ccc1[N+](=O)[O-] (configuration not stated) returned Wnt bcat act -1, HSF1 inh 19, MITF act -5 and HSF-1 act 58*.
`O=C(c1ccccn1)N1C[C@@H]2[C@H](c3ccccc31)[C@H](CO)N2C(=O)Nc1ccccc1` gave esBAF inh -5.
`COc1cccc(NC(=O)c2cccc(C)c2[N+](=O)[O-])c1` gave Wnt bcat act 33*, HSF1 inh 2, MITF act 31 and HSF-1 act 5.
`CCOCCCNC(=O)c1ccc2c(c1)N(CC)C(=O)c1ccccc1S2=O` (configuration not stated) gave Wnt bcat act -1, HSF1 inh -9, esBAF inh 3, MITF act -2 and HSF-1 act -4.
Screening O=c1sc(N2CCN(c3ccccc3F)CC2)nc2ccsc12 returned Wnt bcat act 54*, HSF1 inh 28, esBAF inh 69* and HSF-1 act 21.
Screening COC(=O)c1ccc(-c2ccc(/C=N/N3C(=O)C4C5C=CC(CC5)C4C3=O)o2)cc1 (configuration not stated) returned Wnt bcat act 28, HSF1 inh -9, esBAF inh 60*, MITF act 49 and HSF-1 act -17.
For Cc1ccc2c(c1)c(C1=c3ccccc3=NC1=O)c(O)n2C the results were Wnt bcat act -1, HSF1 inh 125, esBAF inh -1 and HSF-1 act 195*.
For COc1ccc2cc(-c3ccn[nH]3)ccc2c1 the results were Wnt bcat act 35*, HSF1 inh -17, esBAF inh -23, MITF act 35 and HSF-1 act -33.
For COc1ccc(CN2[C@@H](CO)[C@@H]3c4ccccc4N(C(=O)c4ccccc4)C[C@@H]32)cc1 the results were esBAF inh -4.
Screening CC(C)SC1=NC(C)(C)C=C(/C=C/c2ccc(Cl)cc2Cl)N1 returned HSF1 inh 57, MITF act -11 and HSF-1 act 82*.
For Cc1nc2ccc(C(=O)OCc3ccccc3Br)cc2nc1C the results were Wnt bcat act 0, HSF1 inh 19, esBAF inh 102*, MITF act 71 and HSF-1 act 42.
For N/C(=N\OC(=O)c1ccc(F)cc1)c1cccc([N+](=O)[O-])c1 the results were Wnt bcat act 16, HSF1 inh 23, esBAF inh 32, MITF act 87* and HSF-1 act 42.
`COCC(=O)N1C[C@H](C)[C@@H](OC)CN(C)C(=O)c2cc(NC(=O)Nc3ccccc3)ccc2OC[C@@H]1C` gave esBAF inh -3.
For CO[C@@H]1CC[C@H]2CCN(C)C(=O)[C@@H](C)[C@H](OC)CN(C)C(=O)c3cccc(C#N)c3OC[C@@H]1O2 the results were esBAF inh 4.
Screening O=C([C@@H]1[C@@H](CO)[C@@H]2Cn3c(ccc(C4=CCCCC4)c3=O)[C@H]1N2)N1CCCCC1 returned esBAF inh -1.
Screening CC1CCCCN1CCCNC(=O)c1ccc2nc(N3CCCCC3)sc2c1 (configuration not stated) returned Wnt bcat act 12, HSF1 inh -8, esBAF inh 58* and HSF-1 act -8.
CCc1ccccc1NC(=O)C1COc2ccccc2O1 (configuration not stated) was read as Wnt bcat act 0, HSF1 inh -2, esBAF inh -4, MITF act 7 and HSF-1 act -3.
CC(C)N1CCc2c(sc(NC(=O)c3nc4ccccc4s3)c2C(N)=O)C1 was read as Wnt bcat act 0, HSF1 inh -3, MITF act 7 and HSF-1 act -5.
For O=C(NCc1nnc(SCc2ccccc2)n1-c1ccccc1)C12CC3CC(CC(C3)C1)C2 the results were Wnt bcat act -3, HSF1 inh 35, MITF act 4 and HSF-1 act 90*.
